This is an account of results in PubChem BioAssay (NCATS).

Where “and” joins values, the source holds several entries; their conditions need not be identical. Identical values can stand only once. Records with an inconclusive call do not appear. Calls of active or inactive are those of the source. Unless noted, the call rests on the fitted dose curve; in most records, active means well fitted curve in the direction sought with a large enough effect; inconclusive means small, poorly fitted or top-dose-only effect, or another doubt; inactive means no such curve, though single readings can be large; an effect the other way counts as inactive or inconclusive.

Assay [1] addresses Calcium and integrin-binding protein 1 (Homo sapiens) (UniProt Q99828). The assay can be described thus: Primary qHTS for Identification of Calcium Integrin Binding Protein 1 (CIB1) Competitor (AID 1508620).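 Further: GST tagged CIB1 binding a fluorescein labelled alphaIIb integrin peptide tracer; top concentration of the series differs between compounds.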 A digest of the protocol:
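Fluorescence polarization competition: CIB1-GST (1 uM final) preincubated with compound 15 min at room temperature, then FITC-labeled alphaIIb peptide (100 nM final) added for another 15 min. Polarization read at Ex 480/Em 540.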
A general note: qHTS replaces the single test concentration by a dilution series.

The target in assay [2] is Cytochrome P450 2D6 (Homo sapiens) (UniProt P10635). Description: Cytochrome P450 family 2 subfamily D member 6 (CYP2D6) small molecule antagonists: luciferase biochemical (cell-free) qHTS assay (AID 1645840; active means well fitted curve in the direction sought with a large enough effect in the repeat runs; an effect the other way counts as inactive or inconclusive; further: nearly all actives have a fitted effect of over 55% in size; further: potency means the concentration at half of the fitted maximal effect). The method, boiled down:
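P450-Glo CYP2D6 system: proluciferin substrate converted by enzyme to luciferin, read by luminescence proportional to activity. Enzyme-substrate mix with compound 10 min at room temperature, then NADPH regeneration 1 h before detection reagent.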

In assay [3] the target is Cytochrome P450 2C9 (Homo sapiens) (UniProt P11712). The assay can be described thus: Cytochrome P450 family 2 subfamily C member 9 (CYP2C9) small molecule antagonists: luciferase biochemical (cell-free) qHTS assay (AID 1645842; active means well fitted curve in the direction sought with a large enough effect in the repeat runs; an effect the other way counts as inactive or inconclusive; further: nearly all actives have a fitted effect of over 55% in size; further: potency means the concentration at half of the fitted maximal effect). The method, boiled down:
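P450-Glo CYP2C9 system: proluciferin substrate with enzyme in mix containing 0.4% BSA, 10 min at room temperature, then NADPH regeneration solution added and incubated 1 h at 37C. Detection reagent stopped reaction; luminescence read after 20 min as RLU.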

The target of assay [4] is Cytochrome P450 3A4 (Homo sapiens) (UniProt P08684). The assay can be described thus: Cytochrome P450 family 3 subfamily A member 4 (CYP3A4) small molecule antagonists: luciferase qHTS assay (AID 1645841; active means well fitted curve in the direction sought with a large enough effect in the repeat runs; an effect the other way counts as inactive or inconclusive; further: nearly all actives have a fitted effect of over 45% in size; further: potency means the concentration at half of the fitted maximal effect). The method, boiled down:
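P450-Glo CYP3A4 enzyme with proluciferin substrate was preincubated with DMSO-dissolved compounds for 10 min at room temperature. NADPH regeneration solution started a 1 h reaction. Detection reagent stopped it, and luminescence was read after 20 min.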

Assay [5] is described as follows: Primary qHTS for inhibitors of nuclear receptor binding SET domain protein 2 (NSD2) in an isogenic RCH-ACV NSD2 p.E1099K mutant (9B) (AID 1645876). Further: nearly all actives have a fitted effect of over 70% in size. Further: potency means the concentration at half of the fitted maximal effect.
Assay [6] is described as follows: Primary qHTS for inhibitors of nuclear receptor binding SET domain protein 2 (NSD2) in an RCH-ACV wild type WT cells (2C) (AID 1645877). Further: nearly all actives have a fitted effect of over 70% in size. Further: potency means the concentration at half of the fitted maximal effect.

Chain of Cytochrome P450 2D6 (Homo sapiens) (P10635 whole entry, looked up): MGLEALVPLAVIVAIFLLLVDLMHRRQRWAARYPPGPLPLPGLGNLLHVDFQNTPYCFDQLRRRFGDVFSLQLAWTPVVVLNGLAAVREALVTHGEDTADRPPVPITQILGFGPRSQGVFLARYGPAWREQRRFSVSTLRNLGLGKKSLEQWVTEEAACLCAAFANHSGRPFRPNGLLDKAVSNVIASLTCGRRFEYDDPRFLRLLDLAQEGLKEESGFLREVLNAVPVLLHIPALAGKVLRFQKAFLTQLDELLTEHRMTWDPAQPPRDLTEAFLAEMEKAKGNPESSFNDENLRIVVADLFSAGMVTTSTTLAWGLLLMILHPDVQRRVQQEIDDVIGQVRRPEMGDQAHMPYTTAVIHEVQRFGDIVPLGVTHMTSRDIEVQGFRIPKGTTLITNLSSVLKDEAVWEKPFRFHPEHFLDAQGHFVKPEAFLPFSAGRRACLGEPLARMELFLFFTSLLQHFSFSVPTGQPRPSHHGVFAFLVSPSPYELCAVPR
Chain of Cytochrome P450 3A4 (Homo sapiens) (P08684 whole entry, looked up): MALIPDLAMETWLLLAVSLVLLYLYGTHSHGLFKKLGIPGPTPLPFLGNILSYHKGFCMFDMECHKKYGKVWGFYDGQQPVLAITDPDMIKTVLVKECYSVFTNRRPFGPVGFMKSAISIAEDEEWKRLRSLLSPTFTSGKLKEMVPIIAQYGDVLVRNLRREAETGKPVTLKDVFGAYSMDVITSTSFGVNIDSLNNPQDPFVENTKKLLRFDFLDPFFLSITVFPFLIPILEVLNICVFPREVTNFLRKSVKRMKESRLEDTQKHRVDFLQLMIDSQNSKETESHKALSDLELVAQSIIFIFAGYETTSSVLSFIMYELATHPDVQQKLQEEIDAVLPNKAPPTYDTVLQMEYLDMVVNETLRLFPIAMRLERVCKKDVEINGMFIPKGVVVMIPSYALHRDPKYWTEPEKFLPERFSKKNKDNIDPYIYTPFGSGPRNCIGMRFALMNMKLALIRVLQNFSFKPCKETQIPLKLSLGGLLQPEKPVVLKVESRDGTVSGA
Chain of Cytochrome P450 2C9 (Homo sapiens) (P11712 whole entry, looked up): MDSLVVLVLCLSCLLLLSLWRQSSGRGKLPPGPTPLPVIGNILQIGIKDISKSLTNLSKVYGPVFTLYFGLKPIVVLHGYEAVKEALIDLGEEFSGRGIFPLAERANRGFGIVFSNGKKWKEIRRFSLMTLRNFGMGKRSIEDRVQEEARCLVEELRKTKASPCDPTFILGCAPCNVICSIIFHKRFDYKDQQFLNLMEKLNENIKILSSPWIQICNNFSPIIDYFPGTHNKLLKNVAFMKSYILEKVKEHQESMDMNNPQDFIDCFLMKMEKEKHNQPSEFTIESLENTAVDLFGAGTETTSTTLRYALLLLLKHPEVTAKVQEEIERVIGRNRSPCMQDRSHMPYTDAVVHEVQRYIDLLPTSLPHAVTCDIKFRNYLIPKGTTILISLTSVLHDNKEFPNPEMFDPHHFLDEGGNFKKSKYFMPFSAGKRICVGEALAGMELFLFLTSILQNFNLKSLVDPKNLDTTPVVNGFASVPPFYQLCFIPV
Chain of Calcium and integrin-binding protein 1 (Homo sapiens) (Q99828 whole entry, looked up): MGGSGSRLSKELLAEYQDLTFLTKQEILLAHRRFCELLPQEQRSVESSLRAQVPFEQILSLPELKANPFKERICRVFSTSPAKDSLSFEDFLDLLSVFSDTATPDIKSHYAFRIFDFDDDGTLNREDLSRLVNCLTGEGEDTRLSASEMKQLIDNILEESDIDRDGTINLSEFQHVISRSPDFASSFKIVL

Consider `CCCn1ncc(CN2CCCC(C(=O)c3cccc(OC(C)C)c3)C2)c1C` (centres undefined), for which the Potency entry in assay [1] was “inactive”. The Potency in assay [2] is 0.338 µM (active).

Regarding `Cc1cn2c(n1)Cc1ccc(Cl)cc1C(c1ccc(N)cc1)=N2`, the Potency entry in assay [1] was “inactive”. Besides, the Potency was 16.9 µM (active) in assay [2] and 12 µM (active) in assay [3].

With `CCNC(=O)N1CCCN(c2ccc(C(=O)NCCc3ccc(Cl)cc3Cl)cc2NC(=O)c2cccc(Cl)c2)CC1`, the Potency result in assay [1] is “inactive”. In addition, the Potency in assay [2] was 4.77 µM (active).

Take `Cc1cc(F)ccc1-c1nc(NCCN=C(N)NC#N)nc2c1ccc(=O)n2-c1c(F)cccc1F`: the Potency entry in assay [1] was “inactive”. Besides, the Potency in assay [2] was 19 µM (active).

Turning to `COc1ccccc1N1CCN(CC[C@@](C)(C(=O)C2CCCCC2)c2ccccc2)CC1`, the Potency entry in assay [1] is “inactive”. Also, the Potency is 12 µM (active) in assay [2], 6.01 µM (active) in assay [4], 8.49 µM (active) in assay [3] and 16.3 µM (active) in assay [5].

Turning to `NS(=O)(=O)c1ccc(N2CCN(CC[C@@H]3OCCc4ccccc43)CC2)cc1`, the Potency result in assay [1], in assay [4], in assay [3] and in assay [5] was “inactive” each time. For the same compound, in assay [2], the Potency is 23.9 µM (active).

`COc1cc(N(C)CCN(C)C)c(N)cc1Nc1nccc(-c2cn(C)c3ccccc23)n1`: the Potency entry in assay [1] is “inactive”. Also, in assay [2], the Potency was 19 µM (active).

For `COc1ccc(Sc2ccc(NC(=O)c3ccccc3Cl)cc2C#N)cc1`, the Potency entry in assay [1] and in assay [2] was “inactive” each time.

On to `Cc1cccc(-c2[nH]ncc2-c2ccnc3ccccc23)n1`, for which the Potency entry in assay [1] and in assay [2] was “inactive” each time. Moreover, in assay [3], the Potency was 9.52 µM (active).

Take `O=C(CNC(=O)c1cccc(C(F)(F)F)c1)N[C@@H]1CCN(Cc2ccc(Cl)cc2)C1`: in assay [1], the Potency result is “inactive”. Moreover, the Potency in assay [2] is 0.0535 µM (active).

On to `O=C1Nc2nc(-c3c(O)cccc3OCC3CC3)cc([C@@H]3CCCNC3)c2CO1`, for which the Potency entry in assay [1] and in assay [4] was “inactive” in each case. Moreover, the Potency in assay [2] is 19 µM (active); in assay [5], 5.78 µM (active); in assay [6] it was 5.15 µM (active).

With `C=C(C)Cn1c(SCC(=O)c2cccs2)nc2sc3c(c2c1=O)CCCC3`, the Potency result in assay [1] and in assay [2] was “inactive” each time.

For `COc1cccc(N2CCN(C3=Nc4c(F)cccc4[C@H](CC(=O)O)N3c3cc(C(F)(F)F)ccc3OC)CC2)c1`, the Potency result in assay [1] and in assay [2] was “inactive” throughout.

`Nc1nc(O)c(C2=C3C(=Nc4ccccc43)C(=O)NCC2)[nH]1`: the Potency result in assay [1], in assay [2] and in assay [4] was “inactive” in each case. In assay [6], the Potency was 16.3 µM (active).

For `CCCc1cc2c(N3CCN(C4=NCC(C)(C)S4)CC3)ncnc2s1`, the Potency result in assay [1] and in assay [3] was “inactive” throughout. Besides, the Potency in assay [2] was 0.952 µM (active).

As to `C=CC(=O)N1CCC(Oc2cc3c(Nc4ccc(Cl)c(Cl)c4F)ncnc3cc2OC)CC1`, in assay [1], the Potency entry is “inactive”. Moreover, the Potency in assay [2] is 2.68 µM (active); in assay [4], 0.239 µM (active); in assay [3] it was 9.52 µM (active); in assay [5], 4.68 µM (active); in assay [6], 4.68 µM (active).

In the case of `CN(C)c1cccc(Oc2cnc(Nc3cccc(O)c3)nc2)c1`, in assay [1], the Potency entry is “inactive”. Further, the Potency in assay [2] was 21.3 µM (active).

For `COC(=O)c1ccc2c(c1)nc(NC(=O)c1ccccc1)n2CCCc1ccccc1`, the Potency entry in assay [1], in assay [2], in assay [4], in assay [5] and in assay [6] was “inactive” in each case. In assay [3], the Potency was 23.9 µM (active).

Take `Cc1ccc(C(=O)Nc2ccc(CN3CCN(C)CC3)c(C(F)(F)F)c2)cc1C#Cc1cnc2[nH]ncc2c1`: in assay [1], the Potency result is “inactive”. In addition, the Potency is 16.9 µM (active) in assay [2]; 6.01 µM (active) in assay [4]; 4.77 µM (active) in assay [3]; 11.5 nM (active) and 26.3 nM (active) in assay [5]; 14.5 nM (active) and 41.7 nM (active) in assay [6].

As to `CNC(=O)c1ccc2c(c1)CCO[C@H]2CCN1CCN(c2ccc(OC)cc2)CC1`, the Potency entry in assay [1], in assay [2], in assay [4], in assay [5] and in assay [6] was “inactive” in each case.

Take `C=CC(=O)N1CC(N2CCN(C(=O)CNc3cc(C4CC4)c(Cl)cc3O)CC2)C1`: the Potency entry in assay [1] and in assay [2] was “inactive” throughout.

For the compound `Nc1nc(OCc2cc(Br)cs2)c2[nH]cnc2n1`, the Potency result in assay [1] was “inactive”. The Potency in assay [2] is 6.74 µM (active).

As for `O=C(Nc1ccc2[nH]c(=O)oc2c1)C(=O)N1CCC(Cc2ccc(F)cc2)CC1`, the Potency result in assay [1] is “inactive”. Moreover, the Potency in assay [2] was 21.3 µM (active).

As to `CC1(C)OC[C@H](NC(=O)Nc2ccc(Br)cc2Br)[C@H](c2ccccc2)O1`, the Potency entry in assay [1] and in assay [2] was “inactive” throughout.

`COc1ccc(C#Cc2ccc(C(=O)N3CCC[C@@H](O)C3)c(F)c2)cc1`: the Potency entry in assay [1] and in assay [2] was “inactive” in each case.

As for `CCCN(CCc1ccsc1)C1CCc2c(O)cccc2C1` (centres undefined), the Potency result in assay [1] is “inactive”. Moreover, the Potency in assay [2] is 0.338 µM (active).

`Fc1ccc(CN2CCC(Nc3ccc(C(F)(F)F)nn3)CC2)cc1F`: the Potency entry in assay [1], in assay [4], in assay [5] and in assay [6] was “inactive” throughout. The Potency in assay [2] was 1.2 µM (active).

For `CC1(NC(=O)c2ccc(C#Cc3cccc(F)c3)cn2)COC1`, the Potency entry in assay [1] and in assay [2] was “inactive” each time.

As for `O=c1[nH]c([C@@H]2CCCN2)nc2c1oc1ccc(Cl)cc12`, the Potency entry in assay [1], in assay [2], in assay [4] and in assay [3] was “inactive” in each case. Also, the Potency in assay [5] is 9.16 µM (active); in assay [6], 4.59 µM (active) and 10.5 µM (active).
